# Measurements as given in PubChem BioAssay AID651908 (Vanderbilt Specialized Chemistry Center, 2012).
# Activity calls are given as the source filed them. How the calls were made is not given here.
# Target: Histone deacetylase 8 (Homo sapiens) (UniProt Q9BY41)
# Assay: inhibitors of recombinant human HDAC8 – biochemical, selectivity assay for E-cadherin restoration project, profiling panel (AID 651908)
# Histone deacetylase 8 (Homo sapiens), sequence (Q9BY41 whole entry, looked up): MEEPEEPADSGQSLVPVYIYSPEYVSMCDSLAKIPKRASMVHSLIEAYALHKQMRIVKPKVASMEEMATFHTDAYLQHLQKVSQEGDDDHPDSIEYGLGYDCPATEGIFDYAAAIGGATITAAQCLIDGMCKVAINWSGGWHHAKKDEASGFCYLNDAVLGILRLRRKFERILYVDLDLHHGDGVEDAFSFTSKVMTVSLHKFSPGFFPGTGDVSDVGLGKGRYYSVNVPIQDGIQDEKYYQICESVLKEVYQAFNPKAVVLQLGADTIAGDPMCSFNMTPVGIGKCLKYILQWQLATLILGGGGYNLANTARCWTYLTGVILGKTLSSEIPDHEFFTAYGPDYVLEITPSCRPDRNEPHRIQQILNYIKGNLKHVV
compound,measurement,value
O=C(NCCCNC(=O)c1ccc[nH]c1=O)c1cc(-c2ccccc2)on1,outcome,inactive
